Experimental data reported in a collection of fitness landscapes (doi:10.1126/science.1257360).
The full ranking holds about 140,000 sequences; the median of “enrichment ratio after two sorts for PhoP signalling” is about 0, and the highest 2% start at about 11. The entries come from a sample that favours the highest values as a whole.

B1: PhoQ; a variant is named by its letters at X, in order, P23837 (parent)
chain: MKKLLRLFFPLSLRVRFLLATAAVVLVLSLAYGMVALIGYSVSFDKTTFRLLRGESNLFYTLAKWENNKLHVELPENIDKQSPTMTLIYDENGQLLWAQRDVPWLMKMIQPDWLKSNGFHEIEADVNDTSLLLSGDHSIQQQLQEVREDDDDAEMTHSVAVNVYPATSRMPKLTIVVVDTIPVELKSSYMVWSWFIYVLSANLLLVIPLLWVAAWWSLRPIEALAKEVRELEEHNRELLNPATTRELTSLVRNLNRLLKSERERYDKYRTTLTDLTHSLKTPLXXLQXXLRSLRSEKMSVSDAEPVMLEQISRISQQIGYYLHRASMRGGTLLSRELHPVAPLLDNLTSALNKVYQRKGVNISLDISPEISFVGEQNDFVEVMGNVLDNACKYCLEFVEISARQTDEHLYIVVEDDGPGIPLSKREVIFDRGQRVDTLRPGQGVGLAVAREITEQYEGKIVAGESMLGGARMEVIFGRQHSAPKDE

Variants of: B1
Assay: enrichment ratio after two sorts for PhoP signalling (ratio (wild type AVST 3.29)); higher = more functional
Conditions: with PhoP (E. coli)

Variant | enrichment ratio
HTRW | ≤ 0.25
TYTW | ≤ 0.25
RVSE | ≤ 0.25
PWWY | ≤ 0.25
GELC | 8.26
IGYI | ≤ 0.25
YYAS | ≤ 0.25
MESY | 14.8
NMSY | ≤ 0.25
SMSY | 11.4
MMSY | 2.46
SNSY | 12.8
SPSY | ≤ 0.25
KYSY | ≤ 0.25
MKSY | ≤ 0.25
SDSY | ≤ 0.25
HYIP | ≤ 0.25
DCSH | ≤ 0.25
VCML | 10
QPML | ≤ 0.25
TYML | 0.784

Variant | enrichment ratio
FTML | 12
YCNL | ≤ 0.25
FCML | 21.1
KCML | ≤ 0.25
YCML | 12.7
FPML | ≤ 0.25
YYML | ≤ 0.25
TCML | 16.7
YTML | 5.16
ILLC | ≤ 0.25
TKRF | ≤ 0.25
EMVN | ≤ 0.25
VCYH | ≤ 0.25
HYMK | ≤ 0.25
KEFY | ≤ 0.25
LSFV | 5.15
SLYE | ≤ 0.25
TVML | 1.47
NVML | ≤ 0.25
FVML | 13.2
EIFI | ≤ 0.25

Variant | enrichment ratio
NLQN | ≤ 0.25
IMRF | ≤ 0.25
TCCR | 13.1
TEKR | ≤ 0.25
TCKR | ≤ 0.25
CDCR | ≤ 0.25
VECR | ≤ 0.25
TECR | 16.3
QFGW | ≤ 0.25
KPGY | ≤ 0.25
KAWY | ≤ 0.25
VNCT | 1.24
MEFD | ≤ 0.25
AHCH | 2.08
AQCH | 32.7
AGCH | 11.6
AICH | 15.1
RGCH | ≤ 0.25
WICH | ≤ 0.25
TGCH | 10.6
NQCH | ≤ 0.25

Variant | enrichment ratio
AQTH | ≤ 0.25
MICD | ≤ 0.25
EHIV | ≤ 0.25
FHVI | ≤ 0.25
GTWL | ≤ 0.25
IFFD | ≤ 0.25
KVLP | ≤ 0.25
LFKL | ≤ 0.25
SPLI | ≤ 0.25
ATLS | 10.6
STLI | 12.4
ATLT | 10.2
DPLI | ≤ 0.25
YTLI | 12.8
KYLI | ≤ 0.25
ATLI | 15.7
SILI | 4.12
QPLI | ≤ 0.25
SQLI | 11.8
FTLI | 10.3
SDYI | ≤ 0.25
